High-throughput results as filed in PubChem.
This is a sample that favours compounds with a hit; in the whole collection about 1.6% have one here.
PrP 5UTR inh = suppresses PrP 5' UTR mRNA reporter expression; cell-based PrP 5' UTR mRNA reporter, plate reader; inhibition, % (test concentration not listed); AID 488862; actives 0.35% (n = 340,000); in the data active = inhibition above about 52%
BH1578 lux ind = quorum light induction in luxS cqsA deficient V. cholerae; AID 588436; activation, % at 18.7 µM; V. cholerae BH1578 lux reporter, luminescence, 6 h; actives 0.16% (n = 350,000); in the data active = activation mostly above about 9.7%, no sharp cut-off
SARS 3CLpro inh = SARS-CoV 3CLpro protease inhibition; inhibition, % at 6 µM; actives 0.14% (n = 290,000); recombinant SARS-CoV 3CLpro, quenched FRET peptide cleavage; in the data active = inhibition above about 12%
PfHsp40 rescue = rescue of PfHsp40-mediated yeast toxicity; actives 0.68% (n = 340,000); S. cerevisiae expressing PfHsp40, growth rescue, ATP luminescence; growth rescue, % at 12.5 µM; in the data active = growth rescue above about 28%, passing the limit was not always enough;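 also: yeast W303a lacking pdr1 and pdr3 grown in galactose medium; growth measured after three days at 30 °C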
PriA SSB inh = K. pneumoniae PriA-SSBct interaction inhibition | AlphaScreen SSBct-PriA binding, biotinylated peptide | inhibition, % at 33 µM | actives 0.6% (n = 430,000) | AID 1272365; in the data active = inhibition mostly above about 37%, no sharp cut-off; inactive = mostly below about 20%
PrPC TRFRET = reduces human prion protein on the cell surface | P04156 | AID 720596 | inhibition, % at 13.8 µM | actives 0.43% (n = 370,000) | cell surface PrPC, TR-FRET read-out; in the data active = inhibition above about 24%
A number is an active result; - = inactive; . = not tested or not shown; + = active, no number; ! = not active in a repeat.

SMILES	PrP 5UTR inh	BH1578 lux ind	SARS 3CLpro inh	PfHsp40 rescue	PriA SSB inh	PrPC TRFRET
O=C(O)c1ccccc1NS(=O)(=O)c1cccc(-n2sc3ccccc3c2=O)c1	-	-	-	407	-	-
Clc1ccc(-n2ncc3c(N4CCOCC4)nc(NCCc4cccs4)nc32)cc1	.	.	.	.	-	.
Cc1cc2cc(CNC(=S)Nc3ccc(OC(F)F)cc3)ccc2[nH]1	-	-	-	-	73.3	-
CN(C)P1(N(C)C)=Nc2c(c(N)nn2C)C(c2ccccc2)=N1	-	-	-	39!	-	-
CN(C)S(=O)(=O)c1ccc(C(=O)N2CCC(CSC3=NCCS3)CC2)cc1	.	.	.	.	-	.
O=C(N/N=C/c1cccc2cccnc12)c1ccccc1Br	.	.	.	.	+	.
COc1cc(/C=C2\C(=O)ON=C2c2ccccc2)cc(OC)c1OC	-	+	-	-	-	-
O=C(Nc1nc(-c2ccccn2)cs1)c1ccc(Oc2ccc(C(=O)Nc3nc(-c4ccccn4)cs3)cc2)cc1	.	.	.	.	-	.
CCN1C(=O)CCc2cc(NC(=O)C3CCCO3)ccc21 (configuration not stated)	.	.	.	.	-	.
CS(=O)(=O)N(CC(=O)N1CCN(Cc2ccccc2)CC1)c1ccccc1F	-	-	-	-	52.2	-
CCOc1ccc2nc(-c3ccc(Cl)c(NC(=O)Nc4cccs4)c3)cn2n1	.	.	.	.	-	.
O=C(NCC1CC1(Cl)Cl)Nc1ccc(Cl)c(Cl)c1 (configuration not stated)	-	-	-	304	-	-
O=[N+]([O-])c1cc(F)cc2cccnc12	.	.	.	.	54.7	.
CC1CCN(S(=O)(=O)c2ccc3c(c2)oc(=O)n3CC(=O)N2c3ccccc3CC2C)CC1 (configuration not stated)	-	-	-	-	98.1	-
Cc1cc(C)c(NC(=O)COC(=O)c2cccnc2)c(C)c1	.	.	.	.	-	.
O=S(=O)(Nc1cc(OCc2ccccc2)ncn1)c1ccc(OC(F)(F)F)cc1	.	.	.	.	-	.
c1ccc(Nc2cccc(Nc3ccccc3)c2)cc1	-	-	-	69	66	-
C/C=C\C(=O)NCCn1ncc2c(=O)n(Cc3cccc(C)c3)cnc21	.	.	.	.	-	.
CCc1cc(=O)oc2cc(OCC(=O)NCCCn3ccnc3)ccc12	-	-	-	-	38.7	-
Cc1ccc(Nc2c(-c3ccccc3O)nc3cnccn23)cc1	-	-	-	58	-	-
CCCCC(Sc1ccc2nnc(-c3ccc(OC)c(OC)c3)n2n1)C(=O)O (configuration not stated)	.	.	.	.	-	.
CCOc1ccc(N(C(C)C(=O)N2CCCC2)S(C)(=O)=O)cc1 (configuration not stated)	-	-	-	-	-	-
CCOC(=O)C1CCN(C(=O)C(C)N(c2ccc(Oc3ccccc3)cc2)S(C)(=O)=O)CC1 (configuration not stated)	-	-	-	-	-	-
O=C(NCC(c1ccc2c(c1)OCO2)N1CCOCC1)c1cccc([N+](=O)[O-])c1 (configuration not stated)	.	.	.	.	-	.
CCCCCCCCCCCC(=O)NC(C(=O)O)C(O)c1ccccc1 (configuration not stated)	-	-	-	59.5	96.5	-
SMILES	PrP 5UTR inh	BH1578 lux ind	SARS 3CLpro inh	PfHsp40 rescue	PriA SSB inh	PrPC TRFRET
COC(=O)Nc1ccc(S(=O)(=O)N2CCN(c3cc(C(F)(F)F)ncn3)CC2)cc1	.	.	.	.	-	.
Nc1nc2nccc(-c3ccc(Cl)cc3)n2n1	-	-	-	184.5	-	-
O=C(Nc1nnc(C2CCCO2)o1)C(c1ccccc1)c1ccccc1 (configuration not stated)	.	.	.	.	84	.
CCCCN(C(=O)NC(=O)Nc1ccccc1OCC)S(C)(=O)=O	-	38	-	-	-	-
O=C(c1cccs1)N1N=C(c2ccccc2)CC1c1ccc2nccnc2c1 (configuration not stated)	.	.	.	.	37	.
O=C(NCc1ccccc1F)c1ccc(S(=O)(=O)Nc2cccc(C(F)(F)F)c2)cc1	-	-	-	-	-	-
CCCCN(CCCC)Cc1cn2c(-c3ccc(OC)cc3)nnc2s1	.	.	.	.	-	.
N#CCCN1CCCc2cc(N=Nc3ccc(C(F)(F)F)cc3)ccc21	-	-	-	-	45	-
Oc1ccc(Cn2ccnc2)c2cccnc12	-	-	-	-	98.9	-
Cc1ccc(C(C)NC(=O)c2cc(C)oc2C)cc1 (configuration not stated)	-	-	-	48	-	-
COc1cccc(NC(=O)c2nc(SC)ncc2Cl)c1	-	-	-	-	-	-
Oc1c(I)cc(Cl)c2cccnc12	-	-	-	246.2	-	-
CC(=O)N1CC(C(=O)Nc2ccc(Br)c(C)c2)C1	.	.	.	.	-	.
CC(=O)Nc1ccc(C(=O)Nc2nc(-c3ccccn3)cs2)cc1	-	-	-	-	78	-
O=C(Nc1nnc(-c2ccc(F)cc2)o1)c1ccc(S(=O)(=O)N2CCOCC2)cc1	-	25.1	-	-	-	.
O=C(NC[C@H](O)c1ccoc1)C1c2ccccc2Oc2ccccc21	.	.	.	.	-	.
CCOC(=O)c1c(C(C)(C)C)oc2cc(Br)c(OCc3ccc(F)cc3)cc12	.	.	.	.	-	.
O=[N+]([O-])c1cc(Cl)c(O)c2ncccc12	-	-	-	-	85.9!	-
CC(=O)/C(C#N)=C1\NC(=O)C(Cc2ccccc2Cl)S1 (configuration not stated)	-	-	-	39.3	-	-
O=C(/C=C/c1ccccc1)NC(NC(=S)Nc1cccc(Cl)c1)C(Cl)(Cl)Cl (configuration not stated)	78.8	-	-	-	-	-
CSc1ncccc1C(=O)N1CCC(c2cccs2)CC1	.	.	.	.	-	.
COc1ccc(Br)c(C(=O)OCC(=O)N2CCC(Cc3ccccc3)CC2)c1	-	-	.	27	-	-
Cc1nc2ccc(NC(=O)Nc3cccc(Cl)c3)cc2s1	.	.	.	.	-	.
CCOC(=O)/C(C#N)=C1\SC(Cc2ccccc2Cl)C(=O)N1c1ccc(C)cc1 (configuration not stated)	.	.	.	.	-	.
CCCNc1nc(SCC)nc2c1cnn2CCNC(=O)c1c(-c2ccccc2Cl)noc1C	.	.	.	.	88.0	.
SMILES	PrP 5UTR inh	BH1578 lux ind	SARS 3CLpro inh	PfHsp40 rescue	PriA SSB inh	PrPC TRFRET
O=CN1N=C(c2ccccc2)CC1c1ccc(Cl)cc1 (configuration not stated)	-	-	-	-	-	-
CC(=O)Nc1cccc(NC(=O)CSc2nc(CC(=O)N3CCc4ccccc43)cs2)c1	.	.	.	.	-	.
COc1ccc2sc(N(CCN3CCOCC3)C(=O)c3cccc(SC)c3)nc2c1	.	.	.	.	-	.
CCn1ncc(/C=N\NC(=O)c2ccc3c(c2)c(C)c(C)n3Cc2ccccc2)c1C	-	-	-	-	.	-
c1ccc2c(C(c3ccc4c(c3)OCO4)c3c[nH]c4ccccc34)c[nH]c2c1	.	.	.	.	37.0	.
Cc1cc(C)cc(OCC(=O)NNC(=S)NC(=O)C2CC2)c1	-	-	-	112	-	-
CCCCCCCCOC(=O)CCn1[nH]c(=O)c2ccccc2c1=O	-	-	-	199.6	-	-
COc1ccc(-c2csc(CN3CCN(C(=O)c4ccc([N+](=O)[O-])o4)CC3)n2)cc1	.	.	.	.	-	.
